Source: PubChem BioAssay (Tox21)
Activity calls are given as the source filed them. Entries that show only a call come without a potency. Calls follow the shape of the full dose curve.

Target: Gonadotropin-releasing hormone receptor (Homo sapiens) (UniProt P30968)
Test: Human gonadotropin-releasing hormone receptor (GnRHR) small molecule agonists, calcium flux assay in GnRHR-HEK293 cells (AID 1920063); also: nearly all actives have a fitted effect of over 35% in size
Conditions: calcium flux fluorescence, agonist mode; series mostly up to 57.6 µM
Description: National Center for Advancing Translational Sciences [NCATS]
Division of Preclinical Innovation [DPI]
U.S. Environmental Protection Agency [EPA]
National Institutes of Environmental Health Sciences [NIEHS]
National Toxicology Program [NTP]
U.S. Food and Drug Administration [FDA]
Gonadotropin-releasing hormone receptor (GnRHR) is a G-protein-coupled receptor (GPCR) and acts (through phospholipase C) to increase intracellular inositol trisphosphate and then release intracellular calcium stores. Cell-based GnRHR-Hek293 calcium influx assay is using HEK293 cells that have been genetically engineered to express the human GnRHR, which activity can be measured by calcium signaling. A compound/drug can activate (agonist) GnRHR that can be monitored by levels of intracellular calcium.
GnRHR-HEK293 cells developed by Codex Corp contain human GnRHR reporter gene, which was stably integrated into HEK 293 cells. The compound activation can be detected by fluorescence intensity via calcium flux assay. This cell line has been used to screen the Tox21 10K compound library to identify GnRHR agonists.
GnRHR-Hek293 cells were dispensed at 1500cells/4uL/well in 1536-well black wall/clear bottom plates using a multidrop dispenser. After the assay plates were incubated at a 37 C/5% CO2 incubator for 18 hours, 4 uL of Calcium Dye Solution was added to each well. The plates were incubated at 37 C for 1 hour. For agonist mode, 23 nL of compounds dissolved in DMSO, positive controls or DMSO only was transferred to the assay plate by a pin tool station. The fluorescence intensity in the plates was measured using FDSS 7000EX kinetic plate reader with a filter set of Ex/Em=480/540 for 3 min at 1 sec intervals. Each test compound was measured at 15 concentrations and in triplicates.
Potency is read from the fitted curve at half-maximal effect.

Sequence of Gonadotropin-releasing hormone receptor (Homo sapiens) (P30968 whole entry, looked up): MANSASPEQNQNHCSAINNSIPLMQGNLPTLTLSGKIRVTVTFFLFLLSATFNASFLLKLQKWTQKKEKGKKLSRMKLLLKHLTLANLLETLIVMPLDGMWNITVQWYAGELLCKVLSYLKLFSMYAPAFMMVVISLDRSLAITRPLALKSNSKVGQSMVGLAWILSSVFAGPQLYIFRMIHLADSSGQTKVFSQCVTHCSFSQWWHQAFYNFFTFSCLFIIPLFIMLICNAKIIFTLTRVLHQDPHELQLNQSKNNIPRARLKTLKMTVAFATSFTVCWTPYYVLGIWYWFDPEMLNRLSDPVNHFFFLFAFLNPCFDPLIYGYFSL

SMILES | Potency
Nc1c(Cl)c(Cl)nc(C(=O)O)c1Cl | inactive
Nc1ncn[nH]1 | inactive
CCC(Br)(CC)C(=O)NC(N)=O | inactive
CON(C)C(=O)Nc1ccc(Cl)c(Cl)c1 | inactive
Cn1c(N)nc2c3cccnc3ccc21 | inactive
Cc1ccc2ccccc2c1 | inactive
CCOS(C)(=O)=O | inactive
O=C(O)C(F)(F)C(F)(F)C(F)(F)C(F)(F)C(F)(F)C(F)(F)C(F)(F)C(F)(F)C(F)(F)C(F)(F)F | inactive
Cc1coc2c1CCC(C)C2 (stereo not given) | inactive
Cc1ccc(N)cc1N | inactive
c1ccc2c(c1)-c1cccc3cccc-2c13 | inactive
CCC[N+](=O)[O-] | inactive
ClC1=C(Cl)C2(Cl)C3C(Cl)C(Cl)CC3C1(Cl)C2(Cl)Cl (stereo not given) | inactive
S=C1NCCN1 | inactive
O=C(O)C(Cl)(Cl)Br | inactive
CCCCCCI | inactive
CC(C)=CC1C(C(=O)OCN2C(=O)C3=C(CCCC3)C2=O)C1(C)C (stereo not given) | inactive
Nc1ccc(-c2ccccc2)cc1 | inactive
O=C1c2ccccc2C(=O)N1SC(Cl)(Cl)Cl | 38.9 µM (active)
Cc1ccc(C(=O)Cl)cc1 | inactive

SMILES | Potency
Oc1ccccc1-c1ccccc1 | inactive
CN1C(=O)CN=C(c2ccccc2)c2cc(Cl)ccc21 | inactive
CCC(=O)Nc1ccc(Cl)c(Cl)c1 | inactive
C[C@]12C=CC3=C4CCC(=O)C=C4CC[C@H]3[C@@H]1CC[C@@H]2O | inactive
O=NN(c1ccccc1)c1ccccc1 | inactive
C[C@]12CCC(=O)C=C1CC[C@@H]1[C@@H]2CC[C@]2(C)C(=O)CC[C@@H]12 | inactive
CCOC(=O)Nc1cccc(OC(=O)Nc2ccccc2)c1 | inactive
CN(C)NC(=O)CCC(=O)O | inactive
C=C(C)C(=O)OCC(CC)CCCC (stereo not given) | inactive
CCCCOP(=O)(CCCC)OCCCC | inactive
CCOP(=S)(OCC)SCSc1cc(Cl)ccc1Cl | inactive
CCCCCCCCCCCC(=O)O | inactive
Nc1c(Br)cc([N+](=O)[O-])cc1[N+](=O)[O-] | inactive
CCOP(=O)(OCC)SCCSCC | inactive
CC1(C)Cc2cccc(O)c2O1 | inactive
CCN(CC)Cc1nccn1-c1ccc([N+](=O)[O-])cc1C(=O)c1ccccc1Cl | inactive
CC(C)(O)C(=O)Nc1ccc([N+](=O)[O-])c(C(F)(F)F)c1 | inactive
O=[N+]([O-])c1ccccc1-c1ccccc1 | inactive
O=P(OCC(Br)CBr)(OCC(Br)CBr)OCC(Br)CBr (stereo not given) | inactive
CCC(C)n1c(=O)[nH]c(C)c(Br)c1=O (stereo not given) | inactive
